12-hLO inh = qHTS Assay for Inhibitors of 12-hLO (12-human lipoxygenase). Potency, µM (titrated, usually from 57.1 µM), without a hit: top-dose activity change, negative = inhibition, most hits filed as inhibitors. purified 12-hLO, xylenol orange hydroperoxide absorbance. 150,000 tested, 0.12% active; active = well fitted curve in the direction sought with a large enough effect; inconclusive = small, poorly fitted or top-dose-only effect, or another doubt; inactive = no such curve, though single readings can be large; an effect the other way counts as inactive or inconclusive; also: potency is read from the fitted curve at half-maximal effect; nearly all actives have a fitted effect of over 55% in size
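Purified human 12hLO (150 nM final) was preincubated with compounds for 15 min at room temperature in 25 mM Hepes pH 7.0, 0.01% Triton X-100, then reacted with 40 uM arachidonic acid for 30 min. Hydroperoxide was detected with ferrous iron/xylenol orange.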
IMPase Li inh = qHTS Assay for Identifying the Cell-Membrane Permeable IMPase Inhibitors: Potentiation with Lithium; CHO-M1 cells, IP1 TR-FRET (IP-One), carbachol + lithium; Potency, µM (highest dose often 59.4 µM), for the others: at the top dose activity, negative = IMPase inhibition, hits mostly inhibitors; 210,000 tested, 0.35% active; active = well fitted curve in the direction sought with a large enough effect; inconclusive = small, poorly fitted or top-dose-only effect, or another doubt; inactive = no such curve, though single readings can be large; an effect the other way counts as inactive or inconclusive;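 also: IP1 builds up when IMPase is blocked and the TR-FRET signal falls; potency is read from the fitted curve at half-maximal effect; plate controls were basal vehicle for no effect and high inhibitor control for full effect; nearly all actives have a fitted effect of over 50% in size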
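Concentration–response in CHO-M1 cells, lithium-potentiated; 30 min at 37C. IP1 detected by competitive TR-FRET after 10 min lysis at RT. Hill-fitted AC50.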
PNC inhibitor = High Content Assay for Compounds that inhibit the Assembly of the Perinucleolar Compartment; PC3M PTB-GFP, PNC prevalence imaging, 16 h; active compounds read low; activity change (PNC), negative = inhibition, % at 10 µM; 140,000 tested, 3.1% active;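 active = readout at or below -70, meaning at least 70% loss of cells showing the perinucleolar compartment, a nuclear body marking cancer cells; inconclusive = readout between -30 and a set limit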;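 also: plate controls were DMSO wells for no effect and camptothecin positive control wells for full effect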
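PC3M cells stably expressing PTB-GFP, 750–1000 cells/well, treated 16 h at 37 °C with compound (23 nl of library stock), in duplicate. After paraformaldehyde fixation and Hoechst stain, imaged at 20x; PNC prevalence scored by image analysis.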
HPGD block = qHTS Assay for Inhibitors of HPGD (15-Hydroxyprostaglandin Dehydrogenase); 15-hydroxyprostaglandin dehydrogenase [NAD(+)] (Homo sapiens), P15428; purified HPGD, NADH fluorescence kinetic, PGE2 substrate; Potency, µM, for the others: top-dose activity change, negative = inhibition, usual class: inhibitors; 150,000 tested, 4.3% active; AID 894, 2007; also: potency is read from the fitted curve at half-maximal effect
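NADH formation kinetics: reaction with 30 uM PGE2 and 1 mM NAD+ (final), 20 nM enzyme, Tris-HCl pH 8 with Tween 20, after 15 min compound preincubation at room temperature. Fluorescence change, last versus first of five reads.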
IMPase cell inh = qHTS Assay for Identifying the Cell-Membrane Permeable IMPase Inhibitors; CHO-M1 cells, IP1 accumulation, HTRF TR-FRET ratio; 120,000 tested, under 10 active; inhibition (IP1 accumulation), % at 46.1 µM; active = well fitted curve in the direction sought with a large enough effect in the signal ratio, not every such curve was filed as active; inconclusive = small, poorly fitted or top-dose-only effect, or a change in a side signal; inactive = no such curve, though single readings can be large or run the other way; the % refers to the signal ratio;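 also: cells stimulated with carbachol in lithium chloride buffer; plate controls were DMSO basal wells for no effect and reference inhibitor wells for full effect; higher means more IMPase inhibition seen as more IP1 and lower FRET ratio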
Target sequence (P97697 whole entry, looked up): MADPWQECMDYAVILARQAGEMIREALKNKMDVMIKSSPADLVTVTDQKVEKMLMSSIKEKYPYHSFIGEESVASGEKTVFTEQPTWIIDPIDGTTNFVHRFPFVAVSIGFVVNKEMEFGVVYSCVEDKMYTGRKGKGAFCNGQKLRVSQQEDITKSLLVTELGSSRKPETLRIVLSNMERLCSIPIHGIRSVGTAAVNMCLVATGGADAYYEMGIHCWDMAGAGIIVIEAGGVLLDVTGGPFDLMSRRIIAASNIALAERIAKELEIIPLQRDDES
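In this qHTS, compounds (final up to 46 uM) act on CHO-M1 cells that are then activated through the M1 receptor with carbachol, in pH 7.4 buffer containing 50 mM LiCl, for 30 min. IP1 accumulation is quantified by the IP-One immunoassay.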
ALDH1A1 inh = qHTS Assay for Inhibitors of Aldehyde Dehydrogenase 1 (ALDH1A1). Purified ALDH1A1, NADH fluorescence, propionaldehyde substrate. Potency, µM (doses to about 75.3 µM), for inactives: top-dose activity, negative = inhibition, usual class: inhibitors. 220,000 tested, 7.3% active. AID 1030, 2008;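 also: potency is read from the fitted curve at half-maximal effect; plate controls were no enzyme wells and a reference inhibitor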
Target sequence (P00352 whole entry, looked up): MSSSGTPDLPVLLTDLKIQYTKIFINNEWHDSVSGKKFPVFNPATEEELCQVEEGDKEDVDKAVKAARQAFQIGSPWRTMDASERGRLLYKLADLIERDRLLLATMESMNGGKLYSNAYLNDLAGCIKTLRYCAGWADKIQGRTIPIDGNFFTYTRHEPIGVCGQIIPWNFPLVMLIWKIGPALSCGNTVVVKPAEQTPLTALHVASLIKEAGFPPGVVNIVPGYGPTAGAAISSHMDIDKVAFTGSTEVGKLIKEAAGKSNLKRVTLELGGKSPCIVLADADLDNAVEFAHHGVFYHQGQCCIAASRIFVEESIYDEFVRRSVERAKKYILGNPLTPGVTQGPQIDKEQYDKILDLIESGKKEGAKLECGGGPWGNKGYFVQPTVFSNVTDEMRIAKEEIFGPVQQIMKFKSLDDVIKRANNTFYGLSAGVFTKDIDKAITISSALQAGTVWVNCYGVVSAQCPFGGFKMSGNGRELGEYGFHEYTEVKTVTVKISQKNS
* hit, by the source's call; ? = inconclusive; . = not tested or not shown; [ ] = dose if it differs, or a comment. Shown are actives, neighbours in structure and some others; about 11% of the full set was active somewhere. Unless noted, calls follow the shape of the dose curve; as a rule, active = well fitted inhibition curve with a large enough effect (not every such curve was filed as active); inconclusive = small, poorly fitted or top-dose-only effect, or another doubt; inactive = no such curve, though single readings can be large or run the other way. Unless noted, % is scaled to controls: 0 for no effect and ±100 for the full control effect.

SMILES	12-hLO inh	IMPase Li inh	PNC inhibitor	HPGD block	IMPase cell inh	ALDH1A1 inh
Cn1c(=O)c2c(nc(NCc3ccccc3)n2Cc2ccc(Cl)c(Cl)c2)n(C)c1=O	.	.	.	.	6	.
CC1=CC(C)(C)Nc2ccc(OC(=O)CN3C(=O)c4ccccc4C3=O)cc21	0%	8%	-25	?	.	?
COc1ccc(/C=C(\C#N)C(=O)OCC(=O)NCc2ccccc2)cc1	-1%	-7%	42	?	.	?
C=C1C(=O)OC2CC1C(OC(C)=O)CC(C)=CCCC(C)=CCC[C@@]2(C)O (stereo partly specified)	0%	15%	.	-6%	.	?
CC(=O)N1CC=CC1(CC(C)C)C(=O)NCc1ccccn1 (stereo unspecified)	2%	0%	.	1%	.	-13%
COc1ccc(NC(=O)CSc2nnc(Cc3cccs3)n2-c2ccc(C)cc2)cc1	-7%	22%[38.3 µM]	34	-6%	1	16µM*
CSc1cccc(NC(=O)Cn2cccc2)c1	-1%	-21%[38.3 µM]	-8	14µM*	-8	0.63µM*
OCCNc1ncnc2ccc(Br)cc12	-8%	.	21	.	?	1%
CC(C)CCCC(C)C1CCC2C3CC=C4CC(=O)CC[C@@]4(C)C3CC[C@@]12C (stereo partly specified)	-2%	2%	.	-10%	.	-3%
CCCCCc1c(C)nc(N2CCc3ccccc3C2)[nH]c1=O	3%	12%[38.3 µM]	-117*	-20%	2	10%
C/C(CCC(=O)OC[C@@H]1O[C@H](C#Cc2ccccc2)C=C[C@@H]1Oc1ccc(C)cc1)=N/O[C@@H](C)CN1CCCCc2nc(C)c(C)cc21	.	.	.	.	.	8%[13.5 µM]
O=C(NNC(=O)C1CCCCC1)c1ccc(Br)cc1	.	-4%	.	.	.	13%
Cc1ccc(C(=O)N2CCN(c3ccc([N+](=O)[O-])c(NCc4cccnc4)c3)CC2)cc1	0%	6%	-22	-9%	.	13µM*
O=C(CSc1ccc(F)cc1)N1CCN(S(=O)(=O)c2ccccc2)CC1	.	15%	.	.	.	2.8µM*
CCNCCNC(=O)c1c(O)c2c([nH]c1=O)CCCC2	6%	2%[38.3 µM]	0	-6%	3	-6%
C/C(=N\NC(=O)c1ccc([N+](=O)[O-])cc1)c1cc2ccccc2oc1=O	-14%	2%	-24	?	7	0%
CCc1[nH]c(=O)[nH]c1C(C)S(=O)(=O)c1ccc(C)cc1 (stereo unspecified)	.	2%	.	.	.	32µM*
Cc1nc(Nc2ccccc2)c2nc(-c3ccccc3)n(CCN3CCOCC3)c2n1	-10%	1%	.	?	.	?
Nc1nc(N)[n+]([O-])c(N)c1NCO	0%[11.4 µM]	-11%	.	-9%	.	9%[13.5 µM]
Cc1cc(/C=N/NC(N)=S)c(C)n1-c1ccc(Cl)c(Cl)c1	?	15%	46	?	.	16µM*
Cc1cc(C)nc(Sc2nc(C)nc3c2oc2ccccc23)n1	1%	-1%[38.3 µM]	128	32µM*	0	?
CCOC(=O)c1c(NC(=O)COC(=O)Cn2c(C)nc3ccccc32)sc2c1CCCC2	0%	4%	19	-20%	.	?
COCCCCCCCCCCCC(=O)O	-1%	-8%	.	-9%	.	10%
COc1cc(/C=N/NC(=O)c2ccc(CSc3nc4ccccc4[nH]3)cc2)cc(OC)c1OC	0%	4%	-85*	?	.	?
COC(=O)Cc1c[nH]c2cccc(OCC(O)CN(Cc3ccc([N+](=O)[O-])cc3)C(C)(C)C)c12 (stereo unspecified)	-18%	16%[38.3 µM]	?	-21%	9	25µM*
SMILES	12-hLO inh	IMPase Li inh	PNC inhibitor	HPGD block	IMPase cell inh	ALDH1A1 inh
C=CCn1c(Cc2ccccc2)n[nH]c1=S	.	10%	.	.	.	-4%
Cc1ccc(C)c(S(=O)(=O)N2CCN(CC(=O)N3CCc4ccccc4C3)CC2)c1	-24%	15%[38.3 µM]	3	-8%	-7	18µM*
Cn1c(=O)c(C(=O)Nc2ncccc2O)c(O)c2ccccc21	-14%	1%[38.3 µM]	-13	22µM*	7	-5%
O=C(O)c1cccc(NC(=S)N/N=C/c2cccc(O)c2)c1	.	-16%	.	.	.	-8%
Cn1cccc1Cc1nnc(SCC(=O)N2CCN(c3ccccc3)CC2)n1-c1ccc(F)cc1	-5%	13%[38.3 µM]	-1	1%	?	14µM*
CCCCNC(=S)NNC(=O)c1cccnc1	-1%	0%	-87*	-8%	.	5%
O=C1c2ccccc2C(=O)N1OCc1ccc(Cl)cc1	-3%	12%[38.3 µM]	12	-9%	1	4%
O=C(c1ccco1)N1CCN(CCOCCOc2cccc3ccccc23)CC1	5%	7%[38.3 µM]	-80*	3%	0	-11%
CCOC(=O)C1CCCN(c2cc(C)nc3cc(-c4ccc(F)cc4)nn23)C1 (stereo unspecified)	-10%	9%[38.3 µM]	-90*	-11%	8	-5%
OCCN1CCN(C(=S)c2ccc(Cl)cc2)CC1	-2%	6%[38.3 µM]	?	16µM*	-9	16µM*
CCN(CC(=O)NCc1ccc(F)cc1)CC(=O)Nc1ccc(S(=O)(=O)N2CCCC2)cc1	.	10%	.	.	.	11µM*
Cc1nn(Cc2ccccc2)c2c1C(c1cccnc1)C(C#N)=C(N)O2 (stereo unspecified)	4%	-2%[38.3 µM]	30	-21%	8	7.9µM*
CCCCn1c2ccccc2c2nnc(SCC(=O)Nc3ccc(NC(C)=O)cc3)nc21	.	.	.	.	4	.
Oc1ccc(CN2CCCCC2)c2cccnc12	?	10%	-24	1%	10	?
COc1ccc(-n2c(Cc3cccn3C)nnc2SCC(=O)Nc2ccc(C(C)=O)cc2)cc1	-10%	-14%[38.3 µM]	11	-21%	-5	8.9µM*
COc1ccc(Cl)cc1NC(=O)CN(C(=O)c1ccco1)C1CCCCC1	-16%	31%[38.3 µM]	34	-16%	22	0.04µM*
CCOC(=O)N1CCN(c2nnnn2-c2ccccc2)CC1	1%	-12%[38.3 µM]	-13	-5%	6	?
Fc1ccc(NC(=S)NCc2cccs2)cc1	-3%	-1%	-3	18µM*	.	-9%
Fc1ccc(NC(=S)Nc2ccc(Cl)cc2)cc1	.	5%	.	.	.	-7%

Assay outcomes from PubChem BioAssay.
